Reference: PubChem BioAssay
Activity calls are given as the source filed them.

Legend:
[1] = optical density shifts of acrAB sulA E. coli – strain DRC41, OD650, 48 h, E. coli filamentation inducer project, primary screen (AID 1152); conditions: higher = more signal, called active from +8 up or from −8 down;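 further: E. coli MC1000 strain DRC41 lacking acrAB efflux pump and sulA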
[2] = probe aLefty1 binding on compound microarray – biochemical, small-molecule microarray, 635/667 nm fluorescence, primary screen (AID 1153); conditions: higher = more signal;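 further: score merges spot fluorescence with signal-to-noise ratio from the scanned slide images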
[3] = plasmodial surface anion channel blockers, osmotic lysis – cell-based, P. falciparum Indochina, OD700, 1 h, primary screen (AID 1154); conditions: P. falciparum Indochina infected RBC osmotic lysis, higher = more signal, called active from +8 up or from −8 down
[4] = plasmodial surface anion channel blockers, osmotic lysis – cell-based, P. falciparum Indochina, OD700, 2 h, primary screen (AID 1155);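 further: lysis reports solute entry through the parasite surface anion channel PSAC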; conditions: P. falciparum Indochina infected erythrocytes, higher = more signal, called active from +8 up or from −8 down
[5] = changes in parasitized red cell lysis, either direction – P. falciparum Indochina, OD700, 3 h, PSAC antagonist project, primary screen (AID 1156); conditions: P. falciparum-infected erythrocytes, osmotic lysis, higher = more signal, called active from +8 up or from −8 down
[6] = plasmodial surface anion channel blockers, osmotic lysis – cell-based, P. falciparum Indochina, OD700, 18 h, primary screen (AID 1157); conditions: P. falciparum Indochina infected erythrocytes, osmotic lysis OD700, 18 h; higher = more signal, called active from +8 up or from −8 down
[7] = S6 kinase pathway phospho-S6 level changes – cell-based, A549, cytoblot, luminescence, serum-stimulated, primary screen (AID 1158); conditions: 5 h, higher = more signal;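 further: serum-stimulated A549 lung adenocarcinoma cells; signal is phosphorylated S6 detected by cytoblot immunostaining with HRP secondary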
[8] = biological target: NADPH oxidase 2 (Homo sapiens) (UniProt P04839); assay: compounds shifting NOX2 Amplex Red fluorescence – cell-based, HEK293-NOX2, PMA-stimulated, NOX inhibitor project, primary screen (AID 1159); conditions: 45 min, higher = more signal, called active from +8 up or from −8 down; further: test concentration not given here
NADPH oxidase 2 (Homo sapiens), sequence (P04839 whole entry, looked up): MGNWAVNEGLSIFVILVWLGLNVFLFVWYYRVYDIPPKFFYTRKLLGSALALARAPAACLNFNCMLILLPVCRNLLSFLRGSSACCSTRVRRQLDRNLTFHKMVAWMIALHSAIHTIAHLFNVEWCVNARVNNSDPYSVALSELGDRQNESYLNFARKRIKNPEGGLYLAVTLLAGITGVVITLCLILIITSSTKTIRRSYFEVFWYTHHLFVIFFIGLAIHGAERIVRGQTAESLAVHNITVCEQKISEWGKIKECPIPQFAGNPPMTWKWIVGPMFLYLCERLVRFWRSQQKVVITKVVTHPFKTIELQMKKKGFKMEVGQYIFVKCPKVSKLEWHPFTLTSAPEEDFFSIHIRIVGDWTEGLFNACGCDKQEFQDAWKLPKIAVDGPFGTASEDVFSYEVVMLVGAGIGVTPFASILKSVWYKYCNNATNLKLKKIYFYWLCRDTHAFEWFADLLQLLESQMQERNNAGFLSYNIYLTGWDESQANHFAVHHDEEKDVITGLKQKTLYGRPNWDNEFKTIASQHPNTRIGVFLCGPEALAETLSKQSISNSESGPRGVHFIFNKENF

[9] = biological target: NADPH oxidase 4 (Homo sapiens) (UniProt Q9NPH5); assay: compounds shifting NOX4 Amplex Red fluorescence – cell-based, HEK293-NOX4, tetracycline-induced, NOX inhibitor project, primary screen (AID 1160); conditions: HEK293-NOX4, Amplex Red H2O2 fluorescence, 45 min; higher = more signal, called active from +8 up or from −8 down
NADPH oxidase 4 (Homo sapiens), sequence (Q9NPH5 whole entry, looked up): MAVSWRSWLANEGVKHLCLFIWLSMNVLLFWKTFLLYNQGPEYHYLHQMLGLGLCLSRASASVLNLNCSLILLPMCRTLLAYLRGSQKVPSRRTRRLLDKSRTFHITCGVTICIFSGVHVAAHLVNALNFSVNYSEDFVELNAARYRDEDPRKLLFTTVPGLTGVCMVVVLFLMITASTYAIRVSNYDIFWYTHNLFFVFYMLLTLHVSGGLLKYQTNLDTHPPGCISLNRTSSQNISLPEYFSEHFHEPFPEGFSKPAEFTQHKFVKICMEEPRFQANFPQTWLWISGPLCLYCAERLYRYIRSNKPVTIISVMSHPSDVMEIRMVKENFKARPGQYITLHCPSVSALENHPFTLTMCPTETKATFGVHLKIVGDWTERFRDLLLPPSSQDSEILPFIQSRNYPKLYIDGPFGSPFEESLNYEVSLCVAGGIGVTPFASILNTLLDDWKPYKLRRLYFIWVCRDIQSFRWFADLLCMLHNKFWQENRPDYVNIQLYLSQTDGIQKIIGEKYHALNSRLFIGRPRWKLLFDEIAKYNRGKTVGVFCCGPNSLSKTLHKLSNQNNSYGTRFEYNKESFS

[10] = biological target: NADPH oxidase 5 (Homo sapiens) (UniProt Q96PH1); assay: compounds shifting NOX5 Amplex Red fluorescence – cell-based, HEK293-NOX5, NOX inhibitor project, primary screen (AID 1161); conditions: HEK293-NOX5, ionomycin, 45 min, higher = more signal
NADPH oxidase 5 (Homo sapiens), sequence (Q96PH1 whole entry, looked up): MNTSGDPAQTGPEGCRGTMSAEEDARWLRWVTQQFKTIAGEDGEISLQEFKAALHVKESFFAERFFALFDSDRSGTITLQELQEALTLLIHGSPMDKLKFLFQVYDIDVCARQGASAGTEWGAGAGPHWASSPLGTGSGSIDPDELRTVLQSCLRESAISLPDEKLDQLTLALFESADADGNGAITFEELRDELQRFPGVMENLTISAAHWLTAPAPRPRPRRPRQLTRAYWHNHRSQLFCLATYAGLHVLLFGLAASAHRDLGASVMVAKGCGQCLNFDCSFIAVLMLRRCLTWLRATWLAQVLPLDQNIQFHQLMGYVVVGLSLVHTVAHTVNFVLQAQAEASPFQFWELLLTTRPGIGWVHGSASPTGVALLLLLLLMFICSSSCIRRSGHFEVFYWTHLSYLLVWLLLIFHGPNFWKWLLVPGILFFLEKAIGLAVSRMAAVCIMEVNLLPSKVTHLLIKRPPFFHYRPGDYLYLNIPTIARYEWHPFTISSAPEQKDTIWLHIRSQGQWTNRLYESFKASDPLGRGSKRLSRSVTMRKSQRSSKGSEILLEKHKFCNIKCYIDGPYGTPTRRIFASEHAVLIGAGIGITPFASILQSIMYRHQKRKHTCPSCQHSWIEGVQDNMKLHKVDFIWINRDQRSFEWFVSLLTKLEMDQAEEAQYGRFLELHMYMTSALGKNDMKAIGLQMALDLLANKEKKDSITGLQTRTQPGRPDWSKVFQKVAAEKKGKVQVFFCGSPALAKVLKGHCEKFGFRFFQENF

[11] = compound effects on lung adenocarcinoma cell viability – A549, calcein-AM fluorescence, 48 h, basal, profiling panel (AID 1162); conditions: higher = more signal; further: test concentration not given here
[12] = compound effects on differentiated 3T3-L1 adipocyte viability – cell-based, 3T3-L1 adipocytes, calcein-AM fluorescence, 48 h, basal, profiling panel (AID 1163); conditions: 3T3-L1 adipocytes viability, higher = more signal; further: test concentration not given here
[13] = compound effects on hepatocellular carcinoma cell viability – HepG2, calcein-AM fluorescence, 48 h, basal, profiling panel (AID 1164); conditions: higher = more signal; further: test concentration not given here
[14] = compound effects on multiple myeloma cell viability – MM1S, calcein-AM fluorescence, 48 h, basal, profiling panel (AID 1165); conditions: higher = more signal; further: test concentration not given here
[15] = calcein-AM signal in unstimulated myeloma cells – cell-based, calcein-AM fluorescence, 48 h, PK04 Diversity Set, profiling panel (AID 1166); conditions: RPMI8226 myeloma viability, higher = more signal;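 further: cells grown under basal conditions without added stimulus; test concentration not given here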
[16] = JC-1 mitochondrial signal, unstimulated HepG2 cells – cell-based, JC-1 fluorescence, 24 h, 100 nL compound, profiling panel (AID 1167); conditions: HepG2 mitochondrial potential, higher = more signal; further: test concentration not given here
[17] = JC-1 mitochondrial signal, unstimulated adipocytes – cell-based, JC-1 fluorescence, 3T3-L1 adipocytes, 24 h, 100 nL compound, profiling panel (AID 1168); conditions: JC-1 mitochondrial fluorescence, higher = more signal, called active from +8 up or from −8 down; further: test concentration not given here
[18] = JC-1 mitochondrial signal, unstimulated myeloma cells – cell-based, JC-1 fluorescence, RPMI8226, 24 h, 100 nL compound, profiling panel (AID 1169); conditions: JC-1 mitochondrial potential fluorescence, higher = more signal; further: test concentration not given here
[19] = JC-1 mitochondrial signal, unstimulated MM1S myeloma – cell-based, JC-1 fluorescence, 24 h, 100 nL compound, profiling panel (AID 1170); conditions: MM1S mitochondrial potential, higher = more signal; further: test concentration not given here
[20] = resazurin metabolic signal in A549 cells – cell-based, resazurin fluorescence, 24 h, PK04 Diversity Set, profiling panel (AID 1171); conditions: A549 viability, higher = more signal, called active from +8 up or from −8 down; further: test concentration not given here

SMILES	z-score [1]	composite z-score [2]	z-score [3]	z-score [4]	z-score [5]	z-score [6]	z-score [7]	z-score [8]	z-score [9]	z-score [10]	z-score [11]	z-score [12]	z-score [13]	z-score [14]	z-score [15]	z-score [16]	z-score [17]	z-score [18]	z-score [19]	z-score [20]
C=CCC(OC(C)=O)[C@@H]1[C@@H](N(Cc2cc3ccccc3o2)C(=O)c2ccc(-c3ccccc3)cc2)c2cc(OCCCO)ccc2N1C(=O)Cc1ccc(OC)cc1 (stereo not given in full)	-1.14 (inactive)	-0.0547	0.702 (inactive)	0.701 (inactive)	0.365 (inactive)	0.703 (inactive)	0.3	-0.0713 (inactive)	-0.918 (inactive)	1.09	0.315	0.443	1.04	0.0213	-0.226	1.23	-0.76 (inactive)	0.738	0.239	0.0443 (inactive)
COC(=O)[C@@]1(Cc2ccccc2CN=[N+]=[N-])N=C(c2ccc(OCCCO)cc2)O[C@H]1c1ccccc1CN=[N+]=[N-]	-0.586 (inactive)	0.0288	21.8 (active)	7.79 (inactive)	0.912 (inactive)	1.72 (inactive)	0.141	-2.2 (inactive)	-0.00368 (inactive)	-2.01	-3.82	0.522	-5.01	-3.56	-3.89	-0.86	-1.38 (inactive)	-1.07	-2.09	-2.82 (inactive)
O=C(CS)NCCCCCNC(=O)[C@@H]1C[C@@H]2C(=O)N[C@@H](Cc3ccccc3)C(=O)N2[C@@H]1c1cccc(OCCO)c1	-0.145 (inactive)	-1.01	2.5 (inactive)	0.148 (inactive)	-0.395 (inactive)	-0.0429 (inactive)	-0.16	1.73 (inactive)	0.924 (inactive)	0.226	0.688	-0.284	1.18	0.57	0.521	1.51	0.19 (inactive)	-0.203	-0.156	-0.488 (inactive)
COCCOC(=O)N1C(=O)[C@@]2(c3ccccc31)[C@H](c1ccccc1OCCO)N1[C@H](c3ccccc3)[C@H](c3ccccc3)OC(=O)[C@H]1[C@@H]2C(=O)N1CCCCCCC1	-0.553 (inactive)	3.11	1.26 (inactive)	0.612 (inactive)	0.0224 (inactive)	0.557 (inactive)	-0.37	0.168 (inactive)	-1.29 (inactive)	0.481	-0.785	1	0.104	-2.51	-1.75	0.179	-0.256 (inactive)	-0.641	-1.07	-0.585 (inactive)
O=C(NCCN1CCOCC1)[C@@H]1c2ccccc2C(=O)N(Cc2ccccc2)[C@H]1c1ccc(CO)cc1	0.347 (inactive)	-0.101	1.23 (inactive)	-0.222 (inactive)	0.766 (inactive)	-0.0161 (inactive)	-0.214	-1.71 (inactive)	-0.652 (inactive)	-2.89	0.178	-0.323	0.225	-0.593	0.137	2.07	0.422 (inactive)	-0.78	-0.218	1.59 (inactive)
O=C1OCCC=C[C@H]2OC34C=CCN(c5ccc(Cl)cc5)C(=O)[C@H]3N(CCCCCCO)C(=O)[C@@H]4C12 (stereo not given in full)	1.96 (inactive)	-0.0292	0.769 (inactive)	0.138 (inactive)	1.13 (inactive)	0.255 (inactive)	0.551	1.47 (inactive)	0.036 (inactive)	2.61	1.26	-0.043	1.21	1.69	-1.1	1	0.335 (inactive)	-0.0541	1.34	0.97 (inactive)
O=C1[C@@]23C=C(Br)[C@H](C[C@@H]2COC3)[C@@]12CO2	-1.07 (inactive)	-0.217	0.297 (inactive)	0.0503 (inactive)	-0.497 (inactive)	0.258 (inactive)	-0.679	0.249 (inactive)	0.218 (inactive)	0.139	-0.0321	-1.05	-0.493	-2.27	-1.1	-1.73	0.281 (inactive)	-0.213	-0.809	-0.252 (inactive)
CN(C)C(=O)[C@@]1(CCC(=O)OC(C)(C)C)N=C(c2ccc(OCCCO)cc2)O[C@H]1c1ccccc1CN=[N+]=[N-]	0.476 (inactive)	0.121	14.6 (active)	1.39 (inactive)	0.668 (inactive)	0.447 (inactive)	-0.25	-1.73 (inactive)	-0.111 (inactive)	-0.901	-0.286	-0.607	0.423	-0.124	-0.389	0.628	-0.682 (inactive)	-1.18	-0.496	1.19 (inactive)
